Reference: publication PMC9838217, “Structure of SALL4 zinc finger domain reveals link between AT-rich DNA binding and Okihiro syndrome”
Positions count from the first letter of the chain named.

Legend:
[1] = biological target: T1, SALL4 ZFC4 R900W (HT-SELEX) (Mus musculus, UniProt Q8BX22 870-940, R900W); experiment: HT-SELEX; high values mean tight binding; settings: protein: recombinant; vector His6-GST; dsDNA, one strand shown
T1 sequence: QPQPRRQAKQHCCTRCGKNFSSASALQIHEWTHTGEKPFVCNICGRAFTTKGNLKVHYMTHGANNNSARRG
Summary of the method: (§1)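 DNA from a random library (1.5 µg in the first cycle, 200 ng afterwards) was incubated with purified recombinant mouse SALL4 zinc finger cluster 4, residues 870–940 (1 µg), for 10 min at room temperature in 100 µl buffer: 10 mM Tris–HCl pH 7.5, 50 mM NaCl, poly(dI-dC), DTT. Bound complexes were pulled down on Ni2+ beads, washed and PCR-amplified, and the selection was repeated for up to 6 cycles in triplicate. MiSeq reads were scanned for 6-mers, and binding signal is each canonical k-mer's read fraction as fold change over the initial random library.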

[2] = biological target: T2, SALL4 ZFC4 G921D (HT-SELEX) (Mus musculus, UniProt Q8BX22 870-940, G921D); experiment: HT-SELEX; high values mean tight binding; settings: protein: recombinant; vector His6-GST; dsDNA, one strand shown
T2 sequence: T1 sequence with W31R, G52D
Summary of the method: as §1

Row | Sequence | binding signal [1] [fold-change vs cycle 0] | binding signal [2] [fold-change vs cycle 0]
1 | CTTCGC | 0.34 ± 0.0357 | 0.455 ± 0.0772
2 | GGGCTA | 0.35 ± 0.0254 | 0.487 ± 0.0896
3 | TCGCGA | 0.248 ± 0.0259 | 0.374 ± 0.0699
4 | GACGCC | 0.116 ± 0.00704 | 0.225 ± 0.0674
5 | CCGACC | 0.172 ± 0.00253 | 0.309 ± 0.075
6 | GCCCAC | 0.151 ± 0.00605 | 0.271 ± 0.0717
7 | ATCGCC | 0.24 ± 0.00657 | 0.401 ± 0.088
8 | GCGGCC | 0.0274 ± 0.00551 | 0.107 ± 0.0539
9 | GGCCCA | 0.126 ± 0.00969 | 0.245 ± 0.0696
10 | CGCCTA | 0.26 ± 0.0104 | 0.413 ± 0.0625
11 | CCGACG | 0.143 ± 0.00739 | 0.255 ± 0.0634
12 | GCTCGA | 0.308 ± 0.00752 | 0.475 ± 0.0642
13 | GGGCAC | 0.144 ± 0.00697 | 0.281 ± 0.0804
14 | AACGGC | 0.225 ± 0.0115 | 0.356 ± 0.0593
15 | CGCTAG | 0.338 ± 0.0234 | 0.465 ± 0.071
16 | CGGGGC | 0.0617 ± 0.00701 | 0.163 ± 0.0639
17 | GTCGAC | 0.301 ± 0.0134 | 0.452 ± 0.0612
18 | GAGCCA | 0.301 ± 0.00918 | 0.466 ± 0.0659
19 | CTGTGC | 0.34 ± 0.0263 | 0.471 ± 0.046
20 | GACAGC | 0.361 ± 0.0178 | 0.491 ± 0.0963

Row | Sequence | binding signal [1] [fold-change vs cycle 0] | binding signal [2] [fold-change vs cycle 0]
21 | GAACGC | 0.308 ± 0.012 | 0.446 ± 0.0568
22 | CGAGCC | 0.138 ± 0.0111 | 0.272 ± 0.0858
23 | AGCTGC | 0.284 ± 0.0104 | 0.414 ± 0.0709
24 | ATGCCC | 0.331 ± 0.00967 | 0.475 ± 0.0568
25 | GCCGGA | 0.106 ± 0.00682 | 0.224 ± 0.0644
26 | CGGACC | 0.198 ± 0.0105 | 0.315 ± 0.0637
27 | AGCGCT | 0.189 ± 0.0213 | 0.343 ± 0.109
28 | CCGCAG | 0.123 ± 0.0191 | 0.234 ± 0.0772
29 | GGGGCA | 0.178 ± 0.00946 | 0.291 ± 0.0681
30 | CCCACG | 0.214 ± 0.0117 | 0.319 ± 0.0528
31 | ACCGGG | 0.239 ± 0.0269 | 0.357 ± 0.0693
32 | AGCCGC | 0.0699 ± 0.00939 | 0.174 ± 0.0601
33 | CGGCGA | 0.077 ± 0.0153 | 0.177 ± 0.0705
34 | GCGACA | 0.186 ± 0.0276 | 0.338 ± 0.0565
35 | GCTAGC | 0.329 ± 0.0178 | 0.477 ± 0.0879
36 | GTGCAC | 0.313 ± 0.0179 | 0.456 ± 0.0786
37 | CTGCAC | 0.345 ± 0.044 | 0.47 ± 0.0692
38 | ACGTCG | 0.298 ± 0.0109 | 0.438 ± 0.0515
39 | AGCCCA | 0.323 ± 0.00919 | 0.465 ± 0.0703
40 | GGCTGA | 0.349 ± 0.0304 | 0.483 ± 0.072
